CYP2C19 inhib – blocks human cytochrome P450 2C19 | P33261 | CYP2C19 Supersomes, luciferin-H EGE luminescence, 30 min | inhibition, % at 5 µM | actives 21% (n = 96,000);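 active means CYP2C19 inhibition above a set limit at 5 µM in the primary screen, cut at about 50% in these data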;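 further: plate controls were negative control wells for no effect and 2.5 mM tranylcypromine positive control for full effect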
Target sequence (P33261 whole entry, looked up): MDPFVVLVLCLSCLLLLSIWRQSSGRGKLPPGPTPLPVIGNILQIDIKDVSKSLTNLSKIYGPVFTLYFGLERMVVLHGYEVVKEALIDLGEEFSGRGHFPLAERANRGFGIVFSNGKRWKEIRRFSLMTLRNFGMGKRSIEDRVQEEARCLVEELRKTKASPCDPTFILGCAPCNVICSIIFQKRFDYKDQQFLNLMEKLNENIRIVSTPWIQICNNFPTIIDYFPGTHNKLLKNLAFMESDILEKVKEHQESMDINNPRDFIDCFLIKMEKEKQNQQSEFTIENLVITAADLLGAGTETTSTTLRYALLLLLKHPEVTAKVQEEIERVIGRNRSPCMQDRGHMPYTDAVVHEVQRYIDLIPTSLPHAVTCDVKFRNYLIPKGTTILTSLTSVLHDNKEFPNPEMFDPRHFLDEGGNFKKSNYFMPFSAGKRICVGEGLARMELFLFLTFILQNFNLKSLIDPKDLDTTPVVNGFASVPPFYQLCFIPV
CYP2C9 activ – increases human cytochrome P450 2C9 activity; P11712; recombinant CYP2C9, luciferin-H conversion, luminescence; active compounds read high; factor 1 = untreated enzyme, 0 = blocked; activation factor at 5 µM; actives 1.4% (n = 96,000);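 active means activation factor of 2 or more for CYP2C9 at a 5 µM dose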;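 further: 0 = sulfaphenazole-blocked wells and 1 = vehicle-only wells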
CYP2C9 inh – inhibitors of human CYP2C9. P11712. actives 20% (n = 96,000). inhibition, % at 5 µM. CYP2C9 Supersomes, luciferin-H conversion, luminescence;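 active means blocking of liver enzyme CYP2C9 beyond about 50% at 5 µM, limit read from the data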
CYP2C19 activ – activators of human cytochrome P450 2C19; P33261; recombinant CYP2C19, luciferin-H EGE luminescence; active compounds read high; 0 = fully inhibited enzyme, 1 = untreated enzyme; AID 1025; activation factor at 5 µM; 96,000 tested, under 10 active;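 active means activation factor of at least 2 at 5 µM in the primary screen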;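 further: 0 = wells with 2.5 mM tranylcypromine and 1 = vehicle-only wells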
* hit, by the source's call. Sampled rows, rich in hits. Any-hit rate of the full collection: about 31%.

SMILES	CYP2C19 inhib	CYP2C9 activ	CYP2C9 inh	CYP2C19 activ
Cn1c(-c2ccc(C=O)s2)nc2c3ccccc3c3ccccc3c21	-10	0.8	24	1.1
CCOC(=O)C1C(=O)NC(N2CCOCC2)=NC1C(C)C (stereo not drawn)	-12	1.1	-8	1.1
CN(C(=O)COC(=O)COc1ccccc1F)C1CCS(=O)(=O)C1 (stereo not drawn)	-1	1.1	-11	1
Cc1ccc(CN(c2ccc(C(=O)NCc3ccc4c(c3)OCO4)cc2)S(C)(=O)=O)cc1	-13	0.8	22	1.1
COc1ccc(OC)c(-n2c(=S)[nH]c3cc(C(=O)NCCCN4CCCC4=O)ccc3c2=O)c1	-1	0.9	10	1
CNc1nc(N2CCc3ccccc32)ncc1F	82*	0.8	24	0.2
Cc1nc2ccc(NS(=O)(=O)c3ccc(C)c(C)c3)cc2s1	33	0.2	77*	0.7
COc1ccc(CNC(=O)C(NS(=O)(=O)c2ccc3c(c2)CCCN3C(C)=O)C(C)C)cc1 (stereo not drawn)	-1	0.9	8	1
CCC(C(=O)Nc1nnc(-c2ccco2)s1)c1ccccc1 (stereo not drawn)	25	0.4	55*	0.8
COc1ccc(NC(=O)C2CCCN(S(=O)(=O)c3cccnc3)C2)c(OC)c1 (stereo not drawn)	59*	0.8	15	0.4
COc1ccc(-c2nc(SC)n(C(=O)c3ccco3)n2)cc1	1	0.7	33	1
COC(=O)c1cc(OC)c(OC)cc1NC(=O)C(C)Sc1ccc(C)cc1 (stereo not drawn)	40	0.5	48	0.6
COc1ccccc1OCC(=O)Nc1cccc(N(C)S(C)(=O)=O)c1	83*	0.5	47	0.2
COC(=O)c1[nH]c2ccccc2c1NS(=O)(=O)c1ccc(F)c(C)c1	93*	0.5	48	0.1
CCSC1=C(C#N)C(c2ccc(OC)c(OC)c2)CC(=O)N1 (stereo not drawn)	63*	0.7	27	0.4
CC1=C(C(=O)OCC2CCCO2)C(c2cccc(O)c2)NC(=O)N1 (stereo not drawn)	67*	0.8	20	0.3
COc1ccc(S(=O)(=O)Nc2ccc(S(=O)(=O)N3CCCCC3)cc2)cc1	16	0.2	81*	0.8
CCN(CC)S(=O)(=O)c1ccc(Oc2cccc(C(C)=O)c2)nc1	51*	0.7	26	0.5
COCCCN1C(=O)C(=O)/C(=C(/O)c2ccc(OC(C)C)c(C)c2)C1c1ccncc1 (stereo not drawn)	-9	1	-3	1.1
CN(C)CCNc1oc(COc2ccc(Cl)cc2Cl)nc1C#N	8	0.9	9	0.9
CCCOC1(NC(=O)c2ccccc2)C(C)=CC(=O)C=C1C	26	1.1	-9	0.7
CCC(C)(NC(=O)c1ccc(=O)[nH]c1)C(=O)NC1CCCC1 (stereo not drawn)	-7	1.1	-8	1.1
COc1ccc(C)cc1NC(=O)CN1C(=O)c2cccc3cccc1c23	38	0.7	29	0.6
CCSC(C)CC1CC(=O)CC(=O)C1 (stereo not drawn)	4	0.9	14	1
O=C(CSc1nnc(CNC(=O)c2ccccc2F)o1)c1ccccc1	30	0.6	37	0.7
SMILES	CYP2C19 inhib	CYP2C9 activ	CYP2C9 inh	CYP2C19 activ
Cc1cccc(CSc2nnc(-c3cccs3)n2Cc2ccco2)c1	69*	0.5	53*	0.3
COC(=O)c1sccc1NC(=O)CSc1ccccc1NS(=O)(=O)c1ccc(Br)cc1	19	0.2	80*	0.8
COc1cc(-n2ccnc2SC)c(Cl)cc1Cl	54*	1	4	0.5
CCc1nnc(NC(=O)[C@@H]2CCCN2S(=O)(=O)c2ccc3c(c2)OCCO3)s1	16	0.6	45	0.8
COc1ccc2nc(NCCO)[nH]c2c1	-14	1.1	-8	1.1
CCCC/C(O)=C1\C(=O)CC(C)(C)CC1=Nc1ccc(OC)cc1	57*	0.6	44	0.4
Cc1cccc2cc(COC(=O)C3CCCO3)c(=O)[nH]c12 (stereo not drawn)	-11	1.1	-6	1.1
O=C(Cc1cc(=O)[nH][nH]1)N/N=C/C=C/c1ccccc1	-6	1.1	-12	1.1
CC(NC(=O)c1ccccc1)C(c1cccs1)N1CCOCC1 (stereo not drawn)	57*	0.6	45	0.4
CC1=C(C(=O)Nc2ccccc2Cl)C(c2ccc(N(C)C)cc2)NC(=O)N1 (stereo not drawn)	-2	1.1	-14	1
Cc1ccc(-c2cnn(-c3cccc([N+](=O)[O-])c3)c2N)cc1	38	1.2	-20	0.6
CCn1c(NCc2ccc(N(C)C)cc2)nc2ccccc21	72*	1.2	-16	0.3
COc1ccc(CN2CC(C(=O)NCc3ccccn3)CC2=O)cc1 (stereo not drawn)	-4	1	-4	1
CCCn1c(NCc2cc(C)ccc2O)nc2ccccc21	53*	0.8	25	0.5
C=CCN1C(=O)C(CC(=O)Nc2ccc(C)cc2)SC1=Nc1c(C)n(C)n(-c2ccccc2)c1=O (stereo not drawn)	62*	0.3	66*	0.4
COc1ccc(-c2cc(CNC(=O)CN(C)Cc3ccccc3)on2)cc1	50	1.8	-80	0.5
Cc1cc(C)c(C#N)c(SCc2nc3ccccc3[nH]2)n1	56*	0.4	58*	0.4
COc1ccc2nc3sc(C(=O)NCc4cccs4)c(N)c3cc2c1	77*	0.4	56*	0.2
O=C(NCc1ccco1)C1CN(S(=O)(=O)c2ccccc2)CCN1S(=O)(=O)c1ccccc1 (stereo not drawn)	56*	0.5	50*	0.4
CCOC(=O)C1=c2s/c(=C\c3cccnc3)c(=O)n2C(N)=C(C(=O)OC)C1c1cccnc1 (stereo not drawn)	90*	0.1	88*	0.1
CCC(=O)c1ccccc1OCCN1C(=O)NC(C)(C)C1=O	75*	0.3	67*	0.3
CCOC(=O)c1c(/N=C/N(C)C)sc(C(=O)OC)c1C	78*	0.5	50	0.2
CC1(C)CC(=O)C(CC2=C(O)CC(C)(C)CC2=O)C(=O)C1	51*	1	3	0.5
Fc1ccc(F)c(CN2CCN(c3ncccn3)CC2)c1	34	0.6	40	0.7
CCOc1cc(C#N)c(NC(=O)c2cccnc2)cc1OCC	-10	1	-3	1.1
SMILES	CYP2C19 inhib	CYP2C9 activ	CYP2C9 inh	CYP2C19 activ
O=C(NCc1ccco1)c1nn(-c2ccccc2)c(=O)c2ccccc12	7	0.6	42	0.9
CCO/C=C/C(=O)N(C)CCC#N	-12	1.1	-11	1.1
Cc1cc(C(=O)N2CCc3ccccc32)c2ccccc2n1	65*	0.6	38	0.3
CN(C(=O)c1cc2n(n1)C(C(F)(F)F)CC(c1ccco1)N2)c1ccccc1 (stereo not drawn)	31	0.9	14	0.7
COc1ccc(NC(=O)CN2CCC(C)CC2)c([N+](=O)[O-])c1	65*	0.5	54*	0.4
O=C(CCCc1nc2ccccc2s1)Nc1nccs1	42	0.7	29	0.6
COc1ccc2[nH]c(C)c(CCN3C(=O)C4C5C=CC(C5)C4C3=O)c2c1 (stereo not drawn)	94*	0.6	37	0.1
CCCNS(=O)(=O)c1ccc(OCC(=O)NCc2ccc3c(c2)OCO3)cc1	54*	0.4	62*	0.5

Source: PubChem (Sanford-Burnham Center for Chemical Genomics)
